# PubChem BioAssay (EPA / NIEHS)
# Inconclusive results are not listed. Calls of active or inactive are those of the source. How the source made its calls: active means hit-call score of the fitted dose curve at least 0.9, where 1 is the maximum; inconclusive means response in the unintended direction; inactive means score below 0.9.
# How the values were obtained:
# [1] = target: human Ephrin type-A Receptor 1 (EphA1), EPHA1 (gene 2041) (UniProt P21709); test: NVS_ENZ_hEphA1: NovaScreen (NVS) Enzymatic Assay for human Ephrin type-A Receptor 1 (EphA1) (AID 2283158);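 further: activity is signal loss versus DMSO meaning EphA1 kinase inhibition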
# Summary of the method: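 Recombinant kinase, fluorescent substrate, mobility-shift separation, fluorescence read at 1 h. Single-point duplicates at 25 uM; hits (e.g., ≥30% inhibition) run singleton concentration-response, max 50 uM. DMSO = negative control/baseline.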
# [2] = target: Cytochrome P450 3A4 (Homo sapiens) (UniProt P08684); test: NVS_ADME_hCYP3A4: NovaScreen (NVS) CYP450-related Enzyme Activity (ADME) Assay for human CYP3A4 (AID 2283110)
# Summary of the method: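 Compounds were first screened in duplicate at 10 uM against recombinant CYP3A4 produced in insect cells, then actives were run in concentration series. Enzyme activity was measured by fluorescence after 0.33 hour, with acetonitrile as baseline.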
# [3] = target: human Matrix Metalloproteinase-9 (MMP9), MMP9 (gene 4318) (UniProt P14780); test: NVS_ENZ_hMMP9: NovaScreen (NVS) Enzymatic Assay for human Matrix Metalloproteinase-9 (MMP9) (AID 2283190);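 further: cell-free recombinant MMP9 protease activity read by fluorescent substrate signal; active means inhibition seen as loss of fluorescence signal versus DMSO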
# Summary of the method: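 Screening concentration 25 uM, duplicate wells, then dose series for confirmation. Cell-free enzymatic reaction measured by fluorescence intensity 1 h post-dosing; decreased signal versus DMSO taken as activity.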
# [4] = target: human Beta-secretase (BACE), BACE1 (gene 23621) (UniProt P56817); test: NVS_ENZ_hBACE: NovaScreen (NVS) Enzymatic Assay for human Beta-secretase (BACE) (AID 2283140);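 further: hits are inhibitors that reduce fluorescent substrate signal versus DMSO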
# Summary of the method: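 Compounds were first tested in duplicate at 25 uM, then actives in concentration series, against recombinant BACE1 from SF9 cells. Enzyme activity was measured by fluorescence intensity 1 hour after dosing, with DMSO as negative control.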
# [5] = target: guinea pig Opioid, Kappa 1 Receptor (OpiateK), OPRK1 (gene 100135587) (UniProt P41144); test: NVS_GPCR_gOpiateK: NovaScreen (NVS) G Protein-Coupled Receptor Assay for guinea pig Opioid, Kappa 1 Receptor (OpiateK) (AID 2283252);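 further: radioligand displacement from kappa opioid receptor in guinea pig cerebellar membranes; active means reduced radioligand binding relative to DMSO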
# Summary of the method: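 Signal is scintillation counts of filter-trapped radioligand bound to guinea pig cerebellar membrane receptor, measured 2 hours post-dosing. Activity is loss of binding versus DMSO, first at 25 uM in duplicate, then as concentration series for actives.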
# [6] = target: human CYP1A2, CYP1A2 (gene 1544) (UniProt P05177); test: NVS_ADME_hCYP1A2: NovaScreen (NVS) CYP450-related Enzyme Activity (ADME) Assay for human CYP1A2 (AID 2283102)
# Summary of the method: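 Fluorescence-intensity enzyme activity read-out, taken 0.5 h post-dosing, using insect-cell-derived recombinant CYP1A2 and specific fluorescent substrate. Acetonitrile served as negative control/baseline. Single-concentration duplicate screen at 10 uM, then concentration-response follow-up.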
# [7] = target: Cytochrome P450 2C19 (Homo sapiens) (UniProt P33261); test: NVS_ADME_hCYP2C19: NovaScreen (NVS) CYP450-related Enzyme Activity (ADME) Assay for human CYP2C19 (AID 2283113);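 further: potency for inhibition seen as loss of fluorescent signal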
# Summary of the method: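 Recombinant insect-cell-expressed enzyme, fluorescent substrate, 1 h after chemical addition, fluorescence intensity. Baseline = acetonitrile vehicle; activity scored as signal loss. Primary HTS single concentration 10 uM, duplicate; actives retested in concentration series.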
# [8] = target: rat Constitutive Nitric Oxide Synthase (CNOS), Nos1 (gene 24598) (UniProt P29476); test: NVS_ENZ_rCNOS: NovaScreen (NVS) Enzymatic Assay for rat Constitutive Nitric Oxide Synthase (CNOS) (AID 2283236)
# Summary of the method: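 Enzyme activity in rat brain membrane preparation, read 1 h after dosing by filter-based radiometric scintillation counting. Primary screen in duplicate at 25 uM; actives (e.g., ≥30% inhibition) then run in concentration-response up to 50 uM.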
# [9] = target: human Dual Specificity Protein Phosphatase 3 (DUSP3), DUSP3 (gene 1845) (UniProt P51452); test: NVS_ENZ_hDUSP3: NovaScreen (NVS) Enzymatic Assay for human Dual Specificity Protein Phosphatase 3 (DUSP3) (AID 2283152);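 further: phosphatase activity of recombinant human DUSP3 on a fluorogenic substrate without cells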
# Summary of the method: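 Cell-free assay with recombinant human DUSP3 and fluorogenic substrate, read by fluorescence intensity. Primary screen ran duplicate at 25 uM; actives followed up in concentration series; loss of signal versus DMSO scored.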
# [10] = target: human Phosphodiesterase 10 (PDE10), PDE10A (gene 10846) (UniProt Q9Y233); test: NVS_ENZ_hPDE10: NovaScreen (NVS) Enzymatic Assay for human Phosphodiesterase 10 (PDE10) (AID 2283195)
# Summary of the method: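 PDE10A, cell-free; 1 h incubation; fluorescence intensity + electrophoretic mobility shift separating substrate/product; DMSO = baseline; 25 uM duplicate primary, CRC up to 50 uM.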
# [11] = target: human Phosphoinositide 3-kinase alpha (PI3Ka), PIK3CA (gene 5290) (UniProt P42336); test: NVS_ENZ_hPI3Ka: NovaScreen (NVS) Enzymatic Assay for human Phosphoinositide 3-kinase alpha (PI3Ka) (AID 2283196)
# Summary of the method: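 Duplicate single-point screen (25 uM), then singleton dose-response (max 50 uM) for compounds meeting the threshold. Cell-free kinase reaction, 1 h; fluorescent mobility-shift readout.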
# [12] = target: human Caspase 5 (CASP5), CASP5 (gene 838) (UniProt P51878); test: NVS_ENZ_hCASP5: NovaScreen (NVS) Enzymatic Assay for human Caspase 5 (CASP5) (AID 2283137)
# Summary of the method: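 E. coli-derived enzyme, cell-free, 2 h incubation, fluorescence intensity. 25 uM duplicate single-point; hits → concentration series to 50 uM. DMSO baseline, positive/negative controls on every plate.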
# [13] = target: human Vascular Endothelial Growth Factor Receptor 1 (VEGFR1), FLT1 (gene 2321) (UniProt P17948); test: NVS_ENZ_hVEGFR1: NovaScreen (NVS) Enzymatic Assay for human Vascular Endothelial Growth Factor Receptor 1 (VEGFR1) (AID 2283226)
# Summary of the method: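 Cell-free assay of recombinant human VEGFR1 kinase with substrate, measured 1 h after dosing; fluorescence with electrophoretic mobility-shift separation of substrate and product, referenced to DMSO; primary screen at 25 uM in duplicate, actives then run in concentration series.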
# [14] = target: human MAP Kinase-Activated Protein Kinase 2 (MAPKAPK2), MAPKAPK2 (gene 9261) (UniProt P49137); test: NVS_ENZ_hMAPKAPK2: NovaScreen (NVS) Enzymatic Assay for human MAP Kinase-Activated Protein Kinase 2 (MAPKAPK2) (AID 2283178)
# Summary of the method: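 Cell-free recombinant human MAPKAPK2 activity measured by fluorescence with electrophoretic mobility shift separation of substrate and product, 1 hr after dosing. Loss of signal versus DMSO; primary screen at 25 uM, concentration-response up to 50 uM.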
# [15] = target: human Matrix Metalloproteinase-2 (MMP2), MMP2 (gene 4313) (UniProt P08253); test: NVS_ENZ_hMMP2: NovaScreen (NVS) Enzymatic Assay for human Matrix Metalloproteinase-2 (MMP2) (AID 2283184)
# Summary of the method: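 Cell-free recombinant MMP2 activity with a fluorescent substrate, read 1 h after dosing. Primary screen in duplicate at 25 uM; actives then run in concentration series; loss of signal fitted versus DMSO.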
# [16] = target: sheep Cyclooxygenase-2 (Cox2), PTGS2 (gene 443460) (UniProt P79208); test: NVS_ENZ_oCOX2: NovaScreen (NVS) Enzymatic Assay for sheep Cyclooxygenase-2 (Cox2) (AID 2283231)
# Summary of the method: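 Compounds were first run at 25 uM in duplicate against tissue-extracted ovine COX-2; those passing a preset inhibition threshold went to singleton concentration-response testing with a 50 uM maximum. Read-out: absorbance at 0.66 hour.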
# [17] = target: guinea pig Leukotriene D4 Receptor (LTD4), CYSLTR1 (gene 100135514) (UniProt Q2NNR5); test: NVS_GPCR_gLTD4: NovaScreen (NVS) G Protein-Coupled Receptor Assay for guinea pig Leukotriene D4 Receptor (LTD4) (AID 2283248)
# Summary of the method: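 Radioligand displacement on guinea pig lung membranes, 1 h incubation, filtration and scintillation counting; DMSO as negative control. Duplicate 25 uM primary screen, then singleton concentration-response up to 50 uM.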
# Chain of human Beta-secretase (BACE), BACE1 (gene 23621) (P56817 whole entry, looked up): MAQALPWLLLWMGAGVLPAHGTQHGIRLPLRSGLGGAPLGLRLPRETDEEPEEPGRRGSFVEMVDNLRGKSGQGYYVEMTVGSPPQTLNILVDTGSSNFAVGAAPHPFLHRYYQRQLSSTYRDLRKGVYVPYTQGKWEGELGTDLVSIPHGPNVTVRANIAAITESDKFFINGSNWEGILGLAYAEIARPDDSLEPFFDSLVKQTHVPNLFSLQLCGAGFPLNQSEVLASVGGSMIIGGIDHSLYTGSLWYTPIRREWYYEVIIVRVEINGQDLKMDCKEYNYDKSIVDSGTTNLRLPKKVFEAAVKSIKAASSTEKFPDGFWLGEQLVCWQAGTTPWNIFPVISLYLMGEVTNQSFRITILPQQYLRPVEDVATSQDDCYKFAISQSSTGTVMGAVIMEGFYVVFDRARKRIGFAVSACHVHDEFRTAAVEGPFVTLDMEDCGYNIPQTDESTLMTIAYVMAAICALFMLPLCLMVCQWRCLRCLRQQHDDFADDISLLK
# Chain of human Ephrin type-A Receptor 1 (EphA1), EPHA1 (gene 2041) (P21709 whole entry, looked up): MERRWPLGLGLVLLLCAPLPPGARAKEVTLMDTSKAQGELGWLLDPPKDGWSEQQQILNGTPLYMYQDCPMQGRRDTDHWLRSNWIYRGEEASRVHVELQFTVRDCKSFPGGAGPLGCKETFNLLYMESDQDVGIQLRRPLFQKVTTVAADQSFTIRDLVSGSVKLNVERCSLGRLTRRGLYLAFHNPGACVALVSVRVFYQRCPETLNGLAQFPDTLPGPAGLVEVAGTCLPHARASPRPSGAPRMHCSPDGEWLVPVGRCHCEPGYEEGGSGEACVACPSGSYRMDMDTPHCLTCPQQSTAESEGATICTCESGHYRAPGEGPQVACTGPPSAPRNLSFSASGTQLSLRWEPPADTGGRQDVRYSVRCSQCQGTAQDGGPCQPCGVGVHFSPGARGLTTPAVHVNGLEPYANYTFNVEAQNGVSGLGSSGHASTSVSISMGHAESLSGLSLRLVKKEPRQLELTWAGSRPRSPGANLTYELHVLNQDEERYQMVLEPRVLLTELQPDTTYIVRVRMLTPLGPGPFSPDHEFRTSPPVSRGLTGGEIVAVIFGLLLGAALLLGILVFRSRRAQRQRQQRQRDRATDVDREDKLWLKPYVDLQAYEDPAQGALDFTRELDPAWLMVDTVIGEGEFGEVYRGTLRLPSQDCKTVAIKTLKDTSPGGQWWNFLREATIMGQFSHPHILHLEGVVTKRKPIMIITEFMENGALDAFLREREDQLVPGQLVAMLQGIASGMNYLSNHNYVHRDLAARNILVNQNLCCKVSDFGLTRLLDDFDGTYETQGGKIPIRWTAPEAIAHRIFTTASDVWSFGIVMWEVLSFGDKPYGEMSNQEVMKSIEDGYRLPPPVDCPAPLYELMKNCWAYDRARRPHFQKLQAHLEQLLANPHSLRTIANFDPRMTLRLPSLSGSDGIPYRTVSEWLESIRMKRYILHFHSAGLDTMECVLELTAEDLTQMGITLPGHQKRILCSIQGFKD
# Chain of human Matrix Metalloproteinase-9 (MMP9), MMP9 (gene 4318) (P14780 whole entry, looked up): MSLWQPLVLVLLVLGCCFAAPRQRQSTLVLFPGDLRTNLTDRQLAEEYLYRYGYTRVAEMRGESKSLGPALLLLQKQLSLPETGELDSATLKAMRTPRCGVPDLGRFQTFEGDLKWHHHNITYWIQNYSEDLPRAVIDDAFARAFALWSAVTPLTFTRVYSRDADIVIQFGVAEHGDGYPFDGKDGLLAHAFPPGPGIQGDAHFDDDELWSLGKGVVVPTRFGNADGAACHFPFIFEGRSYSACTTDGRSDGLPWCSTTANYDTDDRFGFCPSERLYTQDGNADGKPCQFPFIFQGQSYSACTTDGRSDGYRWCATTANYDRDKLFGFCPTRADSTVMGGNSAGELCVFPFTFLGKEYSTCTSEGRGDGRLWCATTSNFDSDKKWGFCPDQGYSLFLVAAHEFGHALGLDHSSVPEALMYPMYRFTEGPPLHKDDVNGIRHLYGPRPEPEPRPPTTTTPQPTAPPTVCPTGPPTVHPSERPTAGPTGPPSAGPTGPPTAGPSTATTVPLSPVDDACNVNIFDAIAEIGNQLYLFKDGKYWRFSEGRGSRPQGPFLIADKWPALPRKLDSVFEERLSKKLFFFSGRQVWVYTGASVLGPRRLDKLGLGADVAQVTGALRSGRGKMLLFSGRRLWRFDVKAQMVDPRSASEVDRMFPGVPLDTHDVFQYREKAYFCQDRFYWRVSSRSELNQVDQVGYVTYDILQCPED
# Chain of guinea pig Opioid, Kappa 1 Receptor (OpiateK), OPRK1 (gene 100135587) (P41144 whole entry, looked up): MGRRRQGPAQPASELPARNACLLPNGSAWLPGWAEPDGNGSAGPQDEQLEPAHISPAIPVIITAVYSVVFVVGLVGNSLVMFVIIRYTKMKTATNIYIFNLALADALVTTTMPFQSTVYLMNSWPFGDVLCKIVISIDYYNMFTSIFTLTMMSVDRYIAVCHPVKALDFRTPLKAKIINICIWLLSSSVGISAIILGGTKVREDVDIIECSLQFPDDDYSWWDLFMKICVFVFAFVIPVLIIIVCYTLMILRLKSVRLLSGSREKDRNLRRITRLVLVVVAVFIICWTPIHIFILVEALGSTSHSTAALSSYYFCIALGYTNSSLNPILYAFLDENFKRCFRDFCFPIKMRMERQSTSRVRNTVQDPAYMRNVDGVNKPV
# Chain of sheep Cyclooxygenase-2 (Cox2), PTGS2 (gene 443460) (P79208 whole entry, looked up): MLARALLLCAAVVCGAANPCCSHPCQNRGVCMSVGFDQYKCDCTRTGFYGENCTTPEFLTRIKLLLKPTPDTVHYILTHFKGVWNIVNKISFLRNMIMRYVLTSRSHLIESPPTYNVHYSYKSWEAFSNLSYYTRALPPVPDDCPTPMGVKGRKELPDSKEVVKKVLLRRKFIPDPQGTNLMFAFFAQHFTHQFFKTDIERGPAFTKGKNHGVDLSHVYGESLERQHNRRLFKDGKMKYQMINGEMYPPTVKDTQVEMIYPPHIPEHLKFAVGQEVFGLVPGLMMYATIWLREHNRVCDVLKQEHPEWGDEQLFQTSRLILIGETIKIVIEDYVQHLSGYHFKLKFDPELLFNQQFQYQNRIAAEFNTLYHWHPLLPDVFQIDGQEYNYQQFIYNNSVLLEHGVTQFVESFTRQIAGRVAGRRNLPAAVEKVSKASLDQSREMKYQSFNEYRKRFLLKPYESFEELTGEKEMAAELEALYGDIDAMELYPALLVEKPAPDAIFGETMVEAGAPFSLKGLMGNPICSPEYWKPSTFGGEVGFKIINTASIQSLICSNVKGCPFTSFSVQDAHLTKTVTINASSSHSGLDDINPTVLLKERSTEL
# Chain of human Dual Specificity Protein Phosphatase 3 (DUSP3), DUSP3 (gene 1845) (P51452 whole entry, looked up): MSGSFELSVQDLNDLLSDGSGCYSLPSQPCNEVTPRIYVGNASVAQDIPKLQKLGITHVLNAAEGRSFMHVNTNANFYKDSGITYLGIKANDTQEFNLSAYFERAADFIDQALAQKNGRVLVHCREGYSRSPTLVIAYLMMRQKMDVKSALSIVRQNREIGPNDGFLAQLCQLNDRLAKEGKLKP
# Chain of Cytochrome P450 3A4 (Homo sapiens) (P08684 whole entry, looked up): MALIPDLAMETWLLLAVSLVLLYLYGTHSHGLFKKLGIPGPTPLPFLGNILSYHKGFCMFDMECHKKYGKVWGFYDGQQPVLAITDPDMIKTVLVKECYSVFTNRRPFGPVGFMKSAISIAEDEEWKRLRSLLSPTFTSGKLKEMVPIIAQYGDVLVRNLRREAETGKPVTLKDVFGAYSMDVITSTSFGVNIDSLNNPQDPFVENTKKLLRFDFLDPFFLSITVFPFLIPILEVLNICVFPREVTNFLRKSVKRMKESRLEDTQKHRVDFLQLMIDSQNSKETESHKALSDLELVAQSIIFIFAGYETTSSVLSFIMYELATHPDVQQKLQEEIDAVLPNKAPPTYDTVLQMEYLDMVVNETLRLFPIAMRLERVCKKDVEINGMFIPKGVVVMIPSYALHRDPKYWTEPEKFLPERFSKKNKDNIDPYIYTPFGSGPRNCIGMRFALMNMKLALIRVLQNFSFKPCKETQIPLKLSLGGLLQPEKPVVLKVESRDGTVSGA
# Chain of guinea pig Leukotriene D4 Receptor (LTD4), CYSLTR1 (gene 100135514) (Q2NNR5 whole entry, looked up): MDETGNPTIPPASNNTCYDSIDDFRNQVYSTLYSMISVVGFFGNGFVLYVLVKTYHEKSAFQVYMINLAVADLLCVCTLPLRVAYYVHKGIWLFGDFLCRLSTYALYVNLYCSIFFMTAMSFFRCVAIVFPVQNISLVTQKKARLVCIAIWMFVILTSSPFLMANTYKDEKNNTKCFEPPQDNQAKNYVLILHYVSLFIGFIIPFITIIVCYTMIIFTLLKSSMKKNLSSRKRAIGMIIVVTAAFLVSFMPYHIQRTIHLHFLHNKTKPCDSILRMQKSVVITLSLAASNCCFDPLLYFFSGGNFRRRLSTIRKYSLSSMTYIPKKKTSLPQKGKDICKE
# Chain of human CYP1A2, CYP1A2 (gene 1544) (P05177 whole entry, looked up): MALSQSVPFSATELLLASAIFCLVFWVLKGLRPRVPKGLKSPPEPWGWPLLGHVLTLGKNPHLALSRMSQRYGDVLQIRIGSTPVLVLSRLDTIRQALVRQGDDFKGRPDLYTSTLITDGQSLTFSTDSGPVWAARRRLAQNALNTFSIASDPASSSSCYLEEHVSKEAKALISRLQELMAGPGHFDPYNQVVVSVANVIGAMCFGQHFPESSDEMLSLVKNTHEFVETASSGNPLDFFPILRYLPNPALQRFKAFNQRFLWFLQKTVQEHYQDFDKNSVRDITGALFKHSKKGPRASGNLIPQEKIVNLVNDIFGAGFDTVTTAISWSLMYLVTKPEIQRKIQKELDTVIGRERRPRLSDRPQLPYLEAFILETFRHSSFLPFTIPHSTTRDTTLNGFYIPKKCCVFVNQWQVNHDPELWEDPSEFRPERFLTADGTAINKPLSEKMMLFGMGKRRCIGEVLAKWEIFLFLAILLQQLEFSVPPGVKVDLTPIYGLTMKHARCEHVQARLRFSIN
smiles,measurement,setting,value
Nc1ncnc2nc[nH]c12,outcome,[1],inactive
Cc1c(O)cccc1O,outcome,[2],inactive
same,AC50,[3],25.5 µM (active)
COC(OC)(C(=O)c1ccccc1)c1ccccc1,AC50,[4],43.1 µM (active)
same,outcome,[1],inactive
same,AC50,[5],13.6 µM (active)
Oc1c(Cl)cc(Cl)c(Cl)c1Cl,outcome,[2],inactive
Cc1ccc([N+](=O)[O-])cc1N,outcome,[6],inactive
same,AC50,[7],4.92 µM (active)
same,AC50,[8],7.96 µM (active)
C=CCCCCCCCCC=O,AC50,[4],13.1 µM (active)
same,AC50,[3],5.07 µM (active)
CC(C)CCCCCOC(=O)CS,AC50,[9],25 µM (active)
same,AC50,[3],5.63 µM (active)
CC(C)CO,outcome,[1],inactive
CCOc1ccc(NC(N)=O)cc1,outcome,[1],inactive
C=CC(=O)NC(C)(C)C,AC50,[9],13.6 µM (active)
CC/C=C\CCOC(=O)c1ccccc1O,outcome,[1],inactive
CC(=O)OC(C)c1ccccc1 (stereo not drawn),outcome,[1],inactive
same,outcome,[10],inactive
same,outcome,[11],inactive
COc1ccc(C(=O)/C(Br)=C\C(=O)O)cc1,AC50,[12],18.5 µM (active)
same,AC50,[4],39.1 µM (active)
same,AC50,[3],4.96 µM (active)
Nc1cccc(N)n1,outcome,[1],inactive
same,outcome,[13],inactive
Nc1ccc(C(=O)O)cc1,outcome,[14],inactive
CCN1CN(CC)CN(CC)C1,outcome,[15],inactive
same,outcome,[16],inactive
C=C(C)C1CC=C(C)CC1 (stereo not drawn),AC50,[16],19.3 µM (active)
CN1CCN(C)CC1,outcome,[17],inactive
CCOC(=O)C1=NN(c2ccc(Cl)cc2Cl)C(C)(C(=O)OCC)C1 (stereo not drawn),AC50,[5],14.3 µM (active)
CC1=CC=C(C(C)C)CC1,outcome,[5],inactive
